Measured values from PubChem BioAssay (Tox21).
Results filed as inconclusive are left out. The source made the active and inactive calls. Unless noted, the call rests on the fitted dose curve; in most records, active means well fitted curve in the direction sought with a large enough effect in the repeat runs; inconclusive means weak or mixed curves; inactive means no such curve, though single readings can be large; an effect the other way counts as inactive or inconclusive.

How the values were obtained:
[1] = biological target: Aryl hydrocarbon receptor (Homo sapiens) (UniProt P35869); assay: qHTS assay to identify small molecule that activate the aryl hydrocarbon receptor (AhR) signaling pathway (AID 743085); further: nearly all actives have a fitted effect of over 15% in size; further: potency means the concentration at half of the fitted maximal effect;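 on activation: HG2L7.5c1 human HepG2 liver cells with stably integrated DRE-driven firefly reporter; series mostly up to about 70 µM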
Chain of Aryl hydrocarbon receptor (Homo sapiens) (P35869 whole entry, looked up): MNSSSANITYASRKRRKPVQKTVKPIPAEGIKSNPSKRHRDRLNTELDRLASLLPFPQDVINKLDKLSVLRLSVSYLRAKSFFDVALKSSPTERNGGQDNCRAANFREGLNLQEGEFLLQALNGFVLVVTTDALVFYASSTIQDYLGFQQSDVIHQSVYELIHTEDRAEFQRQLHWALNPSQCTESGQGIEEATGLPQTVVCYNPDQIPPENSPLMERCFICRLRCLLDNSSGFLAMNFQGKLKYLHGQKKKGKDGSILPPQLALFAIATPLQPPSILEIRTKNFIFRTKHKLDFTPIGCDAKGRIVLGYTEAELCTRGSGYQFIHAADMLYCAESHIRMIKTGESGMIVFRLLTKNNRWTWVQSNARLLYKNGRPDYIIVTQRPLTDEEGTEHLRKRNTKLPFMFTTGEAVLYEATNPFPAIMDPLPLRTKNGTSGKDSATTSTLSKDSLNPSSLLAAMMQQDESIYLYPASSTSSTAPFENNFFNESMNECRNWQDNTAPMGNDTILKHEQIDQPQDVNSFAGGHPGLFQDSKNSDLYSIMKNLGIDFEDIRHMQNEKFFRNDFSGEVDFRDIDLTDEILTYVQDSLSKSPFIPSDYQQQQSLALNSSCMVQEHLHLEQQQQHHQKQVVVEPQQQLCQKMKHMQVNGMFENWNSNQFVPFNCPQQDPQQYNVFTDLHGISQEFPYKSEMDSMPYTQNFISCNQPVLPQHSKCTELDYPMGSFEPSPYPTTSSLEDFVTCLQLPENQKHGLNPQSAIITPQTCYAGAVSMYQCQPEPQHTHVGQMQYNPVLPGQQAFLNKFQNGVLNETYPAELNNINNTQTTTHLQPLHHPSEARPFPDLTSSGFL
In short: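 AhR agonist activity is inferred from enhanced light output of a DRE-controlled firefly luciferase reporter in HepG2 cells, measured with ONE-Glo following 24 h treatment at 37C.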

[2] = qHTS assay to identify small molecule that activate the aryl hydrocarbon receptor (AhR) signaling pathway - cell viability counter screen (AID 743086);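 further: HepG2 liver cells carrying the AhR DRE luciferase reporter; series mostly up to about 70 µM; nearly all actives have a fitted effect of over 45% in size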
In short: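 Cytotoxicity counter screen: CellTiter-Fluor signal (30 min, 37 C) in 4000 HepG2 cells/well carrying the DRE-luciferase reporter, following 24 h compound exposure at 37 C.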

[3] = biological target: Peroxisome proliferator-activated receptor gamma (Homo sapiens) (UniProt P37231); assay: qHTS assay to identify small molecule agonists of the peroxisome proliferator-activated receptor gamma (PPARg) signaling pathway (AID 743094; active means well fitted activation curve with a large enough effect in the signal ratio in the repeat runs, not every such curve was filed as active; the % refers to the signal ratio)
Chain of Peroxisome proliferator-activated receptor gamma (Homo sapiens) (P37231 whole entry, looked up): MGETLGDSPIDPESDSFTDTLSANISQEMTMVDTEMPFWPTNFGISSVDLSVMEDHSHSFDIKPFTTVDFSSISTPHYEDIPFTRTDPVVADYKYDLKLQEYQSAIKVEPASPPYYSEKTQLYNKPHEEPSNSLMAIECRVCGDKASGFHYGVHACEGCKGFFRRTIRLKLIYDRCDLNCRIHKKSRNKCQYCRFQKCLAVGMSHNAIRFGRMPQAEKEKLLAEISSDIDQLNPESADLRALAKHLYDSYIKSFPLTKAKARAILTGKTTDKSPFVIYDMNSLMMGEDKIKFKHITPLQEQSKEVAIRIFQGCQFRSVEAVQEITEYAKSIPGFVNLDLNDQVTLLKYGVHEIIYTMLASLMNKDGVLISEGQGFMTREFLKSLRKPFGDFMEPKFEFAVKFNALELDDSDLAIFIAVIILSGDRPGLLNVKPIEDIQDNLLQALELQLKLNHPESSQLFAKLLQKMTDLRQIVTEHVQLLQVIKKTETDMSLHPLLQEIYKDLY
In short: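 Quantitative HTS agonist mode: stable HEK293H line with UAS-beta-lactamase reporter under PPARg control, 17 h compound exposure at 37C, fluorescence after 1 h FRET substrate loading at room temperature.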

[4] = biological target: Peroxisome proliferator-activated receptor gamma (Homo sapiens) (UniProt P37231); assay: qHTS assay to identify small molecule antagonists of the peroxisome proliferator-activated receptor gamma (PPARg) signaling pathway (AID 743191; calls by dose curve; further: series mostly up to about 63 µM; nearly all actives have a fitted effect of over 30% in size)
In short: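 Beta-lactamase reporter under UAS control in HEK293H PPARg-bla cells; compound treatment 17 h at 37C. Read-out: fluorescence intensity after 1 h room-temperature incubation with LiveBLAzer B/G FRET substrate.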

[5] = qHTS assay to identify small molecule antagonists of the peroxisome proliferator-activated receptor gamma (PPARg) signaling pathway - cell viability counter screen (AID 743194); further: nearly all actives have a fitted effect of over 55% in size
In short: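 Viability was measured as CellTiter-Glo luminescence in GeneBLAzer PPARg UAS-bla HEK293H cells. These cells had been exposed 17 h at 37 C to compounds together with rosiglitazone at 50 nM final, with the beta-lactamase readout taken in the same wells.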

[6] = qHTS assay for small molecule agonists of the antioxidant response element (ARE) signaling pathway (AID 743202; active means well fitted activation curve with a large enough effect in the signal ratio in the repeat runs, not every such curve was filed as active; the % refers to the signal ratio)
In short: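 An ARE-responsive beta-lactamase gene stably integrated in HepG2 cells serves as reporter. After 5 h plating and 16 h compound incubation at 37 C, fluorescence of the B/G FRET substrate was measured.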

[7] = qHTS assay for small molecule agonists of the antioxidant response element (ARE) signaling pathway - cell viability counter screen (AID 743203; calls by dose curve; further: nearly all actives have a fitted effect of over 55% in size)
In short: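 Seeded at 2,000 cells/well, ARE-bla HepG2 cells were incubated 5 hrs before compound addition. After 16 hrs of treatment at 37C with 5% CO2, CellTiter-Glo reagent was added and luminescence read 30 min later.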

[8] = qHTS assay for small molecule activators of the heat shock response signaling pathway - cell viability counter screen (AID 743209); further: nearly all actives have a fitted effect of over 50% in size
In short: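 First, HSE-bla HeLa cells were seeded at 1500 cells/well and kept overnight at 37 C. Next, compounds were pinned in and incubated 5 h. After the FRET substrate step, CellTiter-Glo was added and luminescence read 30 min later.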

[9] = qHTS assay to identify small molecule agonists of the peroxisome proliferator-activated receptor delta (PPARd) signaling pathway - cell viability counter screen (AID 743211); further: nearly all actives have a fitted effect of over 55% in size
In short: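 qHTS cell viability: PPARd-bla HEK293H; 17 h cpd, 37C; CellTiter-Glo, luminescence at 30 min RT.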

[10] = qHTS assay to identify small molecule antagonists of the peroxisome proliferator-activated receptor delta (PPARd) signaling pathway - cell viability counter screen (AID 743213); further: nearly all actives have a fitted effect of over 50% in size
In short: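 Agonist-stimulated (L165041, 300 nM final) HEK293H PPARd UAS-bla cells are exposed to compounds for 17 h at 37 C, and ATP-based luminescence (CellTiter-Glo) from the same wells reports cytotoxicity.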

[11] = qHTS assay to identify small molecule agonists of the farnesoid-X-receptor (FXR) signaling pathway - cell viability counter screen (AID 743218); further: nearly all actives have a fitted effect of over 45% in size
In short: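 Cytotoxicity counter-screen run in parallel, same wells: FXR-UAS-bla HEK 293T cells dosed 16 h at 37 C, viability read by CellTiter-Glo luminescence after 30 min at room temperature.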

[12] = biological target: Vitamin D3 receptor (Homo sapiens) (UniProt P11473); assay: qHTS assay to identify small molecule agonists of the vitamin D receptor (VDR) signaling pathway (AID 743222; calls by dose curve)
Chain of Vitamin D3 receptor (Homo sapiens) (P11473 whole entry, looked up): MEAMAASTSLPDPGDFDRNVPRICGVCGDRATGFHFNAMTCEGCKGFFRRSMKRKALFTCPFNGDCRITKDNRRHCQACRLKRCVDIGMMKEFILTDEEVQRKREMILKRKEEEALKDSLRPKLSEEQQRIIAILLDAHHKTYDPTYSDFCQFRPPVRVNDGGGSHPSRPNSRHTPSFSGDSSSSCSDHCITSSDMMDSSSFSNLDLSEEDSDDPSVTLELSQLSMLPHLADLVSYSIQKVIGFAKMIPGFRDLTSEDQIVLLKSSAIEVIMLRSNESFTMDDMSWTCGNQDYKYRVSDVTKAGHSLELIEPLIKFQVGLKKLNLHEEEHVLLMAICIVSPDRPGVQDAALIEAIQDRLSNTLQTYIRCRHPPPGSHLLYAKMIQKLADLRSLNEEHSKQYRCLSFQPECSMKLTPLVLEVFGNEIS
In short: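 Quantitative HTS agonist-mode screen: compounds in DMSO were pin-transferred onto VDR-bla cells and incubated 16 h at 37C, 5% CO2. Reporter activity was detected with LiveBLAzer B/G FRET substrate after 2 h at room temperature.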

[13] = biological target: Vitamin D3 receptor (Homo sapiens) (UniProt P11473); assay: qHTS assay to identify small molecule antagonists of the vitamin D receptor (VDR) signaling pathway (AID 743223; active means well fitted inhibition curve with a large enough effect in the signal ratio in the repeat runs, not every such curve was filed as active; the % refers to the signal ratio)
In short: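 Reporter line VDR-bla; stimulus 1alpha,25-(OH)2 vitamin D3, 3 nM final; compound co-addition, 16 h 37C/5% CO2; LiveBLAzer B/G substrate 2 h RT; fluorescence intensity.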

[14] = qHTS assay to identify small molecule agonists of the vitamin D receptor (VDR) signaling pathway - cell viability counter screen (AID 743224); further: series mostly up to about 63 µM; nearly all actives have a fitted effect of over 50% in size
In short: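 Viability is measured in the same wells as the VDR-bla reporter assay: after 16 h compound treatment and 2 h substrate loading, CellTiter-Glo is added and luminescence read 30 min later.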

[15] = biological target: Peroxisome proliferator-activated receptor delta (Homo sapiens) (UniProt Q03181); assay: qHTS assay to identify small molecule agonists of the peroxisome proliferator-activated receptor delta (PPARd) signaling pathway (AID 743212; calls by dose curve)
Chain of Peroxisome proliferator-activated receptor delta (Homo sapiens) (Q03181 whole entry, looked up): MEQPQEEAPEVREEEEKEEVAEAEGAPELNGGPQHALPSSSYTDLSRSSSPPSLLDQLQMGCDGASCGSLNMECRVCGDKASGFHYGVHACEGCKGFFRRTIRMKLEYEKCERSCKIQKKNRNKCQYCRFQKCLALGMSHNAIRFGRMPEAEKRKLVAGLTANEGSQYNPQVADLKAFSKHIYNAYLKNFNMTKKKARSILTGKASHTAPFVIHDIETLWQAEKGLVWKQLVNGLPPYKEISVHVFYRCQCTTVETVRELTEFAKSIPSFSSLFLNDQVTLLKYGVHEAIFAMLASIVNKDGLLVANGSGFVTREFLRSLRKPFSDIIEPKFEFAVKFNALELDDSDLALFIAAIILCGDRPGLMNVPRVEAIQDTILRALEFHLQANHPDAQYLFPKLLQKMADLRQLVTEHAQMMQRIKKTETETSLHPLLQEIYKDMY
In short: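 HEK293H UAS-bla reporter cells, human PPARd system; compounds delivered in DMSO after 5 h plating, then at 37 C. Beta-lactamase FRET read, 2 h RT substrate step.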

[16] = biological target: Peroxisome proliferator-activated receptor delta (Homo sapiens) (UniProt Q03181); assay: qHTS assay to identify small molecule antagonists of the peroxisome proliferator-activated receptor delta (PPARd) signaling pathway (AID 743215; active means well fitted inhibition curve with a large enough effect in the signal ratio in the repeat runs, not every such curve was filed as active; the % refers to the signal ratio; further: series mostly up to about 62 µM)
In short: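 Inhibition of L165041-driven (300 nM final) PPARd signaling is scored in HEK293H UAS-bla cells. Exposure lasts 17 h at 37 C; beta-lactamase activity is then read by FRET substrate fluorescence after 2 h at room temperature.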

[17] = biological target: Bile acid receptor (Homo sapiens) (UniProt Q96RI1); assay: qHTS assay to identify small molecule antagonists of the farnesoid-X-receptor (FXR) signaling pathway (AID 743217; active means well fitted inhibition curve with a large enough effect in the signal ratio in the repeat runs, not every such curve was filed as active; the % refers to the signal ratio)
Chain of Bile acid receptor (Homo sapiens) (Q96RI1 whole entry, looked up): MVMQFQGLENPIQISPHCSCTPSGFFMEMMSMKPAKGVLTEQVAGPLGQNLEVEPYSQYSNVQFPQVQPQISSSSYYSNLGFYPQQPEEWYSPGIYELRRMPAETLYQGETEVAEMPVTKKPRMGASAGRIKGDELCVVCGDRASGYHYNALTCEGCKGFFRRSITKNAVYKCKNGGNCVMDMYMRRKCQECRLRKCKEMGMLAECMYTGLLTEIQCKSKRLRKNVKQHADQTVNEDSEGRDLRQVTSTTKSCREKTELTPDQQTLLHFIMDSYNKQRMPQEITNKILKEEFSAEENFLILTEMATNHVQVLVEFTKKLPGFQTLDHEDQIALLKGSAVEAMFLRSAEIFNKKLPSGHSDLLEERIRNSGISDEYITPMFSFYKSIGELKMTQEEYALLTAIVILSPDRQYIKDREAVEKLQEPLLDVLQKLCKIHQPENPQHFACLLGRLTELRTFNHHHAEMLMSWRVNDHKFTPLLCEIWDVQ
In short: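 Antagonist mode against 50 uM (final) chenodeoxycholic acid stimulation in FXR-bla HEK 293T cells, 16 h at 37 °C. Inhibition detected as reduced beta-lactamase activity via LiveBLAzer B/G FRET fluorescence after 2 h at room temperature.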

[18] = biological target: Bile acid receptor (Homo sapiens) (UniProt Q96RI1); assay: qHTS assay to identify small molecule agonists of the farnesoid-X-receptor (FXR) signaling pathway (AID 743220; active means well fitted activation curve with a large enough effect in the signal ratio in the repeat runs, not every such curve was filed as active; the % refers to the signal ratio)
In short: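 Beta-lactamase reporter under UAS control in GeneBLAzer FXR HEK 293T cells (5000/well) measured with LiveBLAzer FRET substrate after 2 h at room temperature. Compound exposure lasted 16 h at 37C.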

[19] = qHTS assay to identify small molecule antagonists of the farnesoid-X-receptor (FXR) signaling pathway - cell viability counter screen (AID 743221; active means well fitted cell-killing curve with a large enough effect in the repeat runs, not every such curve was filed as active; further: nearly all actives have a fitted effect of over 50% in size)
In short: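 After a 5 h settling period, FXR-bla HEK 293T cells receive compound and chenodeoxycholic acid (50 uM final) and incubate 16 h at 37 C; CellTiter-Glo luminescence, read after 30 min at room temperature, reports cell viability.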

[20] = qHTS assay for small molecule activators of the heat shock response signaling pathway (AID 743210; active means well fitted activation curve with a large enough effect in the signal ratio in the repeat runs, with a control signal flat, not every such curve was filed as active; the % refers to the signal ratio;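 further: HeLa cells with beta-lactamase reporter driven by heat shock elements; series mostly up to about 63 µM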)
In short: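 In HSE-bla HeLa cells, 5 h compound incubation (37 C) precedes addition of LiveBLAzer B/G substrate; after 2.5 h at room temperature, fluorescence intensity indicates reporter induction.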

Measured: Potency

CCCCOC(=O)c1ccccc1C(=O)OCCCC
not listed: [15] | [16] | [17] | [18] | [19] | [20]
inactive: all other assays above

CCCN(CCC)c1c([N+](=O)[O-])cc(C(F)(F)F)cc1[N+](=O)[O-]
not listed: [19] | [20]
inactive: all other assays above

CN(N=O)c1ccccc1
not listed: [20]
inactive: all other assays above

CCCCCCCCCCCC#N
inactive: all assays above

COC(=O)c1ccccc1N
not listed: [5] | [17] | [18]
inactive: all other assays above

COP(N)(=O)SC (centres undefined)
not listed: [19]
inactive: all other assays above

CCCC1COC(Cn2cncn2)(c2ccc(Cl)cc2Cl)O1 (centres undefined)
active: [1] 34.4 µM
not listed: [6]
inactive: all other assays above

Nc1ccccc1C(=O)O
not listed: [15] | [16]
inactive: all other assays above
